Where “and” joins values, the source holds several entries; their conditions need not be identical. Equal values may be shown once. Results filed as inconclusive are left out. Some structures have more than one record in an assay (separate samples or runs), and their calls can disagree. Calls of active or inactive are those of the source. Unless noted, calls follow the shape of the dose curve; as a rule, active = well fitted curve in the direction sought with a large enough effect in the repeat runs; inconclusive = weak or mixed curves; inactive = no such curve, though single readings can be large; an effect the other way counts as inactive or inconclusive.

Results on nine molecules are retold here after PubChem BioAssay (Tox21).

Test [1] addresses Retinoic acid receptor RXR-alpha (Homo sapiens) (UniProt P19793). The experiment in a line: qHTS assay to identify small molecule agonists of the RXR signaling pathway (AID 1159527; calls by dose curve; also: nearly all actives have a fitted effect of over 35% in size; also: potency is read from the fitted curve at half-maximal effect). In a few lines:
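Compounds in DMSO were added to RXR-alpha-UAS-bla HEK 293T cells kept in 2% charcoal-stripped serum, and incubated 16 hr at 37 C with 5% CO2. Reporter signal came from a 2 hr B/G FRET substrate step.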

Test [2] in a line: qHTS assay to identify small molecule agonists of the RXR signaling pathway - cell viability counter screen (AID 1159529).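 Also: HEK 293T cells carrying an RXR-alpha UAS beta-lactamase reporter; series mostly up to about 77 µM; nearly all actives have a fitted effect of over 50% in size.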 In a few lines: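 Counter screen: CellTiter-Glo luminescence. Cells: RXR-alpha-UAS-bla HEK 293T. Medium: 2% charcoal-stripped FBS. Treatment: 16 h, 37 C. Reagent incubation: 30 min, RT.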
A general note: qHTS replaces the single test concentration by a dilution series.

A short description of test [3]: qHTS assay to identify small molecule antagonists of the retinoid acid receptor (RAR) signaling pathway - cell viability counter screen (AID 1159551). Also: nearly all actives have a fitted effect of over 35% in size. An outline of the steps: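 Measured by luminescent ATP detection, viability reflects C3RL4 cells treated 6 h at 37 C with test chemicals in the presence of 1 uM (final) retinol.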
Test [4] can be described thus: qHTS assay to identify small molecule antagonists of the retinoic acid receptor (RAR) signaling pathway (AID 1159552; also: nearly all actives have a fitted effect of over 50% in size; also: potency is read from the fitted curve at half-maximal effect). In a few lines:
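Antagonism of retinol-induced RARE reporter activity was measured in C3RL4 cells. Exposure to compounds and 1 uM final retinol lasted 6 hr at 37 C, with luminescence as endpoint.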

Test [5] is described as follows: qHTS assay to identify small molecule agonists of the retinoic acid receptor (RAR) signaling pathway (AID 1159553). Also: potency is read from the fitted curve at half-maximal effect. In a few lines: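 6 hr compound exposure (DMSO vehicle) of overnight-plated C3RL4 RARE-luc cells at 37 C; luminescence quantified after 30 min RT with luciferase reagent.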
The nature of test [6]: qHTS assay to identify small molecule antagonists of the estrogen related receptor (ERR) signaling pathway - cell viability counter screen (AID 1224818). Also: series mostly up to about 46 µM. An outline of the steps:
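Compounds dissolved in DMSO were applied to ERR cells seeded at 2,000 per well 6 h earlier. Cell viability followed 17.5 h later via 30-min CellTiter-Fluor fluorescence.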

The nature of test [7]: qHTS assay to identify small molecule antagonists of the estrogen related receptor signaling pathway with the pleiotropic PPARgamma coactivator (PGC) cell viability counter screen (AID 1224822; also: series mostly up to about 46 µM). In a few lines:
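Counter screen for cell viability: PGC/ERR cells, 6 h pre-incubation after plating, 17.5 h compound exposure at 37 C, fluorescence from CellTiter-Fluor after 30 min.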

Test [8] can be described thus: qHTS assay to identify small molecule antagonists of the estrogen related receptor (ERR) signaling pathway from Tox21 library - cell viability counter screen (AID 1224834). Also: nearly all actives have a fitted effect of over 30% in size. Also: potency is read from the fitted curve at half-maximal effect. In a few lines: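 Seeded ERR cells were rested 6 h at 37 C/5% CO2 before compounds, positive and negative controls or DMSO were added. Incubation continued for 17.5 h, and viability was then quantified by CellTiter-Fluor fluorescence.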

Test [9] addresses Luciferin 4-monooxygenase (Photinus pyralis) (UniProt P08659). Nature of the test: qHTS assay to identify small molecule inhibitors of firefly luciferase (AID 1224835). Also: nearly all actives have a fitted effect of over 25% in size. Also: potency is read from the fitted curve at half-maximal effect. In a few lines: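 Quantitative HTS format; KM concentrations of both substrates. Purified P. pyralis FLuc activity quantified from luminescence images.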
Test [10] can be described thus: qHTS assay to identify small molecule agonists of the constitutive androstane receptor (CAR) signaling pathway - cell viability counter screen (AID 1224836). Also: series mostly up to about 92 µM; nearly all actives have a fitted effect of over 45% in size. An outline of the steps:
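Double-stable HepG2 hepatoma cells (hCAR plus CYP2B6-2.2kb) are treated for 23 h at 37 C with test compounds in 15-point concentration series. PK11195 at 0.75 uM final is co-added. Cell viability is quantified by CellTiter-Fluor.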

Test [11] is described as follows: qHTS assay to identify small molecule antagonists of the constitutive androstane receptor (CAR) signaling pathway - cell viability counter screen (AID 1224837). Also: series mostly up to about 92 µM; nearly all actives have a fitted effect of over 45% in size. In a few lines: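 To flag cytotoxic false antagonists, HepG2 hCAR/CYP2B6-2.2kb cells were treated 23 hr with 15-concentration compound series and 50 nM CITCO at 37 C/5% CO2; CellTiter-Fluor fluorescence was the measured end point.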

Test [12] is described as follows: qHTS assay to identify small molecule antagonists of the estrogen related receptor signaling pathway with the pleiotropic PPARgamma coactivator (PGC) from Tox21 10K library - cell viability counter screen (AID 1224840; active = well fitted cell-killing curve with a large enough effect in the repeat runs, not every such curve was filed as active; also: nearly all actives have a fitted effect of over 40% in size; also: potency is read from the fitted curve at half-maximal effect). In a few lines:
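Seeded PGC/ERR cells (2,000/well, 6 h, 37 C/5% CO2) get compound by pin tool; 17.5 h incubation at 37 C; CellTiter-Fluor added, 30 min, fluorescence measured.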

Test [13] concerns the target Nuclear receptor subfamily 1 group I member 3 (Homo sapiens) (UniProt Q14994). Nature of the test: qHTS assay to identify small molecule antagonists of the constitutive androstane receptor (CAR) signaling pathway (AID 1224838).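 Also: HepG2 cells stably expressing hCAR with CYP2B6 luciferase reporter stimulated by CITCO; nearly all actives have a fitted effect of over 40% in size.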 In a few lines:
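Human hepatoma HepG2 cells expressing hCAR and a CYP2B6 promoter (2.2 kb) luciferase construct; compound titration (15 points) with 50 nM CITCO final, 24 h at 37 C/5% CO2; luminescence via ONE-Glo after 30 min at room temperature.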

The target is the same in test [14]. The experiment in a line: qHTS assay to identify small molecule agonists of the constitutive androstane receptor (CAR) signaling pathway (AID 1224839). Also: nearly all actives have a fitted effect of over 15% in size. Also: potency is read from the fitted curve at half-maximal effect. In a few lines:
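Readout: firefly luciferase luminescence via ONE-Glo. System: HepG2 double-stable for hCAR and CYP2B6-2.2kb. Conditions: 15-point compound titration, PK11195 at 0.75 uM final, 24 h incubation.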

Test [15] can be described thus: qHTS assay to identify small molecule antagonists of the estrogen related receptor signaling pathway with the pleiotropic PPARgamma coactivator (PGC) from Tox21 10K library (AID 1224841; call rule not given here; also: series mostly up to about 92 µM; actives are mostly falling curves and most rising ones were filed inactive; nearly all actives have a fitted effect of over 50% in size). In a few lines: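 Test chemicals dissolved in DMSO were applied to pre-incubated (6 h) PGC/ERR cells at 2,000 cells/well for an 18 h, 37 C treatment; reporter luminescence was then read using One-Glo.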

Test [16] in a line: qHTS assay to identify small molecule agonists of the estrogen related receptor signaling pathway with the pleiotropic PPARgamma coactivator (PGC) from Tox21 10K library (AID 1224842). Also: nearly all actives have a fitted effect of over 15% in size. Also: potency is read from the fitted curve at half-maximal effect. An outline of the steps:
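PGC/ERR reporter cells (NTP line) were seeded 2,000 per well, rested 6 h at 37 C/5% CO2, then pin-dosed with compounds in DMSO for 18 h at 37 C; luciferase read by One-Glo luminescence after 30 min at room temperature.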

Sequence of Retinoic acid receptor RXR-alpha (Homo sapiens) (P19793 whole entry, looked up): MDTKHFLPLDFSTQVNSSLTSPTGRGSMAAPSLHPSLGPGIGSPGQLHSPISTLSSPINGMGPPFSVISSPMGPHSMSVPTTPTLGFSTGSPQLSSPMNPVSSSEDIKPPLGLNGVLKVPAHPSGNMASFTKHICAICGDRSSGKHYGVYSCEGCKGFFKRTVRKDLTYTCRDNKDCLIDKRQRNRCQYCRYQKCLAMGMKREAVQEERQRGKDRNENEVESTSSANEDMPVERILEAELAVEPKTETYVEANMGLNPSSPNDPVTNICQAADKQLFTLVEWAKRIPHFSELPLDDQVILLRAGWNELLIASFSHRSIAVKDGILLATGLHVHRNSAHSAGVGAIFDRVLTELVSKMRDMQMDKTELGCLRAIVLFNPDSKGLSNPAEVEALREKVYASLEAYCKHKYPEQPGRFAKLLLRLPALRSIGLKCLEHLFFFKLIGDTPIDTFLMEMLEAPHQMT
Sequence of Luciferin 4-monooxygenase (Photinus pyralis) (P08659 whole entry, looked up): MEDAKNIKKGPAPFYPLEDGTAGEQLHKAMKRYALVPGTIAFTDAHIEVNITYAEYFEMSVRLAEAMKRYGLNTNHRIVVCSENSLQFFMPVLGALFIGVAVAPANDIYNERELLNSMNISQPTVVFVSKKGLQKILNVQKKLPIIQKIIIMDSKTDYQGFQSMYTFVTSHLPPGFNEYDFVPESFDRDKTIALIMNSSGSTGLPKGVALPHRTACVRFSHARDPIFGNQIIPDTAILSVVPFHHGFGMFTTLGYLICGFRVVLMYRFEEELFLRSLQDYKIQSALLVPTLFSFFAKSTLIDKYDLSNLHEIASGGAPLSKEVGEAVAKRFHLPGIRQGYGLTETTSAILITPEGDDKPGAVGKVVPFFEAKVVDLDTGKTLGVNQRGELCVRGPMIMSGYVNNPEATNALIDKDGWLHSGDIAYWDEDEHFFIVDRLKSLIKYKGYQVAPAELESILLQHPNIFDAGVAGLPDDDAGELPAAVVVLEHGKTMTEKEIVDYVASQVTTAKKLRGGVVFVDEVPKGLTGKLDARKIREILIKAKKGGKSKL
Sequence of Nuclear receptor subfamily 1 group I member 3 (Homo sapiens) (Q14994 whole entry, looked up): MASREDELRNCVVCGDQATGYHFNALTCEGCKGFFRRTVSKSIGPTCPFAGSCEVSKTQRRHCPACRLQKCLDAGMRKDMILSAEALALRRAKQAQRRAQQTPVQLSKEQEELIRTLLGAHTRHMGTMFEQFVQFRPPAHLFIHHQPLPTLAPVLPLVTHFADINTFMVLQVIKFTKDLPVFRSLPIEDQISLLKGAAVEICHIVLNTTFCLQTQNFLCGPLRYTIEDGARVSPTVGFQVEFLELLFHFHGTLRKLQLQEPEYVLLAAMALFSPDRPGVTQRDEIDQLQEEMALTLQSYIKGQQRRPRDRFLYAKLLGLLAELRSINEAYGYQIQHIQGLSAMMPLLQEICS

Consider `CN1C(=O)CCS(=O)(=O)C1c1ccc(Cl)cc1` (stereo not drawn), for which the Potency entry in test [1], in test [4], in test [5], in [8], in [9] and in test [10] was “inactive” in each case. Besides, the Potency entry in test [11] and in [12] was “inactive” throughout. Further, the molecule was classed as inactive in test [2], in [3], in [6] and in test [7].

Turning to `FC(F)(F)c1ccc(Cl)cc1`, the Potency result in [1], in [4], in [5], in [8], in [9] and in [10] was “inactive” each time. Besides, the Potency result in test [11], in [13], in test [14] and in [12] was “inactive” in each case. Also, the molecule was called inactive in test [2] and in test [3].

For `N#Cc1cccc(C#N)c1`, the Potency entry in test [1], in [4], in [5], in [8], in [9] and in [10] was “inactive” throughout. Moreover, the Potency result in test [11], in [13], in test [14] and in test [12] was “inactive” throughout. Besides, the outcome in test [2] and in test [3] was inactive.

For `COc1cc(-c2ccc(N)c(OC)c2)ccc1N`, the Potency entry in test [1], in test [5], in [10], in test [11], in test [13] and in test [15] was “inactive” in each case. Also, in test [16], the Potency entry was “inactive”. Also, the result in [2] and in test [3] was inactive. Moreover, the Potency result in test [4] was “inactive and 58.3 µM (active)”; in test [8], 52 µM (active); in test [9] it was 31.8 µM (active) and inactive; in test [14], 54.7 µM (active) and 58.3 µM (active); in [12], “inactive and 29.2 µM (active)”.

In the case of `Cl[C@H]1OCCO[C@@H]1Cl`, the Potency entry in test [1], in test [4], in [5], in test [8], in test [9] and in [10] was “inactive” throughout. Also, the Potency result in test [11], in test [13], in [14], in [15] and in test [16] was “inactive” each time. The molecule was classed as inactive in test [2] and in [3].

Take `CNC(=O)O/N=C/C(C)(C)SC`: the Potency entry in test [1], in test [4], in test [5], in [8], in [9] and in test [10] was “inactive” throughout. Moreover, the Potency result in test [11], in [13], in [14], in [15] and in [16] was “inactive” throughout. Further, the call in test [2] and in test [3] was inactive.

Take `Cc1ccc(N)cc1`: the Potency result in test [1] is “inactive and 19.5 µM (active)”; in test [5], 61.5 µM (active) and inactive; in [14], 2.45 µM (active). Besides, the outcome in [2] and in test [3] was inactive. The Potency result in test [4], in test [8], in test [9], in test [10], in test [11] and in [13] was “inactive” in each case. In addition, the Potency result in [15] and in [16] was “inactive” in each case.

For `COC(=O)Nc1cccc(OC(=O)Nc2cccc(C)c2)c1`, the Potency entry in test [1], in [4], in test [8], in test [10], in test [11] and in [13] was “inactive” each time. Also, the Potency entry in [15] is “inactive”. The molecule was classed as inactive in [2] and in test [3]. Besides, the Potency in [5] is 8.63 µM (active) and 19.3 µM (active); in test [9], 6.33 µM (active) and 12.6 µM (active); in test [14], 30.6 µM (active) and 4.86 µM (active); in test [16] it was 13.7 µM (active).

Take `CN(C)C(=O)C(c1ccccc1)c1ccccc1`: the Potency entry in [1], in [4], in test [5], in [8], in [9] and in [10] was “inactive” in each case. Also, the Potency entry in test [11] and in [13] was “inactive” in each case. Moreover, the molecule was called inactive in test [2] and in test [3]. Moreover, the Potency in [14] was 26.9 µM (active) and 12.2 µM (active).
